High-throughput results deposited in PubChem BioAssay by National Center for Advancing Translational Sciences (NCATS).
VACV mCherry inh = inhibitors of vaccinia virus infection (mCherry reporter signal) | Vaccinia virus mCherry reporter infection, fluorescence | Potency, µM (titrated, usually from 36.5 µM), most hits filed as inhibitors | 0.63% of 310,000 active | AID 720579; calls by dose curve; tested in A549 cells; further: nearly all actives have a fitted effect of over 35% in size
HCMV inh = human cytomegalovirus inhibition; HFF cells, HCMV-luciferase reporter, 72 h; active compounds read low; activity change, negative = inhibition, % at 57.5 µM; 4.5% of 410,000 active; AID 1259415; in the data active means activity change below about -60%; inconclusive means no clear call, values can overlap the other calls; inactive means above about -39%
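Two-dose cell screen: HFF monolayers treated with compounds and infected with luciferase-expressing HCMV at 1 PFU/cell, 72 h at 37C, then lysed for luciferase measurement.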
HCV inh = HCV inhibition; Huh7.5.1 HCVcc-Cre infection, luciferase reporter, 44 h; Potency, µM (top dose mostly 41.8 µM), actives largely listed as inhibitors; 3.4% of 340,000 active
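Cells seeded at 1,000/well and cultured 4 h, then compounds added followed by HCVcc-Cre virus (~0.5 moi). After 44 h further culture, luciferase substrate was added, plates held 15 min at room temperature, and luminescence read for 15 sec.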
Vaccinia Venus = inhibitors of vaccinia virus (Venus reporter) | Potency, µM (top dose mostly 36.5 µM), usual class: inhibitors | AID 720580 | 0.46% of 330,000 active | Vaccinia virus Venus reporter expression, fluorescence; calls by dose curve; tested in A549 cells; further: nearly all actives have a fitted effect of over 30% in size
FMDV antiviral = antivirals against foot and mouth disease virus; Potency, µM (doses to about 57.9 µM), usual class: inhibitors; FMDV antiviral cell-based qHTS; 1.2% of 410,000 active; calls by dose curve; tested in HEK293T cells; further: read-out not given here; nearly all actives have a fitted effect of over 45% in size
Giardia FBPA inh-1 = Giardia lamblia aldolase inhibition. A8B2U2. purified Giardia FBPA. Potency, µM (highest dose often 59.6 µM), usual class: inhibitors. 0.71% of 290,000 active; further: nearly all actives have a fitted effect of over 55% in size
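40 nM FBPA preincubated 10 min at RT with compound (up to 57.5 uM final), then substrate plus GAPDH/TPI/NAD/arsenate coupling and diaphorase/resazurin added. Fluorescence read after 20 min at RT, 525/598 nm.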
Giardia growth = inhibitors of Giardia lamblia growth; shares compounds with Giardia FBPA inh-1; Giardia lamblia trophozoite growth inhibition; Potency, µM (top dose mostly 57.5 µM), usual class: inhibitors; 5% of 1,500 active;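 further: trophozoites exposed to compound for 48 h at 37 °C; nearly all actives have a fitted effect of over 70% in size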
Mammalian tox = mammalian cytotoxicity of Giardia aldolase inhibitor hits | AID 2786 | 4% of 1,500 active | Potency, µM (top dose mostly 57.5 µM), usual class: inhibitors | mammalian cell viability counter-screen, qHTS | shares compounds with Giardia FBPA inh-1;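 further: Chinese hamster ovary cells used as mammalian cytotoxicity surrogate; viability measured as cellular ATP by luminescence; compound exposure lasted 48 h before reading; nearly all actives have a fitted effect of over 60% in size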
Giardia FBPA inh-2 = confirmation of Giardia fructose-bisphosphate aldolase inhibitors | 5% of 1,500 active | purified Giardia aldolase enzyme activity, qHTS | Potency, µM (highest dose often 57.5 µM), most hits filed as inhibitors | shares compounds with Giardia FBPA inh-1 | AID 2787; further: nearly all actives have a fitted effect of over 45% in size
Rabbit FBPA inh = blocks rabbit muscle aldolase in Giardia aldolase selectivity test | Rabbit muscle FBPA enzyme inhibition, selectivity counter-screen | 4% of 1,500 active | AID 2794 | Potency, µM (top dose mostly 57.5 µM), most hits filed as inhibitors | shares compounds with Giardia FBPA inh-1; further: nearly all actives have a fitted effect of over 60% in size
Target sequence (P00883 whole entry, looked up): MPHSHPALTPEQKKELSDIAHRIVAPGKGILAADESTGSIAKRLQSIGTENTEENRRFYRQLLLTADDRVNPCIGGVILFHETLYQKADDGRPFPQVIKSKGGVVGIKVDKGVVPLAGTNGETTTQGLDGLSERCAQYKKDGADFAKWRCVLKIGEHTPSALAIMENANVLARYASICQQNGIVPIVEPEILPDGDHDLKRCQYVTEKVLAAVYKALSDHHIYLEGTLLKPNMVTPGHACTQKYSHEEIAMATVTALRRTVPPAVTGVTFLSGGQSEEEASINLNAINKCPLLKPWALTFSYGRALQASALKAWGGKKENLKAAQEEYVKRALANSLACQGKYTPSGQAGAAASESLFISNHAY
GAPDH coupling = GAPDH inhibition flagged for Giardia aldolase hits; shares compounds with Giardia FBPA inh-1; GAPDH coupling enzyme counterscreen, biochemical, qHTS; Potency, µM (highest dose often 57.5 µM), most hits filed as inhibitors; 6% of 1,500 active; AID 2795; further: nearly all actives have a fitted effect of over 55% in size
Numbers stand for hits; i = inactive; ? = inconclusive; nt = not tested or not shown; [ ] = dose if it differs, or a comment. In the library only some 7.5% were active in any assay of this set; here they are far more common. Unless noted, the call rests on the fitted dose curve; in most records, active means well fitted curve in the direction sought with a large enough effect; inconclusive means small, poorly fitted or top-dose-only effect, or another doubt; inactive means no such curve, though single readings can be large; an effect the other way counts as inactive or inconclusive.

SMILES	VACV mCherry inh	HCMV inh	HCV inh	Vaccinia Venus	FMDV antiviral	Giardia FBPA inh-1	Giardia growth	Mammalian tox	Giardia FBPA inh-2	Rabbit FBPA inh	GAPDH coupling
Fc1ccccc1CN1CCN(c2ncccn2)CC1	i	i	i	?	i	25µM	i	i	i	i	i
CC(=O)Nc1ccc(Br)c(Cl)c1	i	i	i	i	i	i	nt	nt	nt	nt	nt
COc1ccc(OCC(=O)NNC(=O)c2ccccn2)cc1	nt	i	i	nt	i	16µM	i[10.4 µM]	i	i	i	i
Cc1cccc(Cc2c(C)nc3c(C(=O)N4CCN(Cc5ccc6c(c5)OCO6)CC4)cnn3c2C)c1	i	?	?	?	?	i	nt	nt	nt	nt	nt
CCc1ccccc1NC(=O)CSc1n[nH]c(-c2cccnc2)n1	i	i	i	i	i	i	nt	nt	nt	nt	nt
O=c1oc2ccccc2c(O)c1Cc1cc(Cl)c2cccnc2c1O	i	i	i	i	i	10µM	?	i	i	i	i
COc1ccc(CNS(=O)(=O)c2ccc(-c3ccc(=O)[nH]n3)s2)cc1OC	i	i	i	i	i	nt	nt	nt	nt	nt	nt
O=C(NC1CCCCCC1)c1ccc[nH]c1=S	i	i	i	i	i	16µM	?	i	i	i	i
Cc1ccc(-n2nc3c(=S)[nH]nc(C)c3c2C)cc1	nt	i	i	i	i	25µM	i	i	i	i	i
C[C@H](NC(=O)c1cc2c(cn1)[nH]c1ccccc12)C(=O)O	i	i	i	i	i	i	i	i	i	i	i
O=C(CSc1n[nH]c(-c2cccnc2)n1)Nc1ccccc1[N+](=O)[O-]	i	i	i	i	i	25µM	?	i	i	i	i
COc1ccccc1CCn1cnc(C)c1CC(C)C	i	i	nt	i	i	nt	nt	nt	nt	nt	nt
CCOc1ncccc1C(=O)Nc1ccc(S(=O)(=O)N2CC(C)CC(C)C2)cc1 (centres undefined)	i	i	i	i	i	nt	nt	nt	nt	nt	nt
CNC(=O)c1ccc(NC(=O)c2nsc3ccccc23)cc1	i	i	nt	i	i	nt	nt	nt	nt	nt	nt
Cn1ccnc1SCC(=O)N1CCN(S(=O)(=O)c2ccccc2)CC1	nt	i	i	nt	i	i	nt	nt	nt	nt	nt
O=C(c1ccccc1)c1ccccc1N1C(=O)C=CC1=O	i	-93	?	i	?	16µM	i[10.4 µM]	i	i	i	i
Cc1ccccc1NC(=O)/C(C#N)=C/c1ccc(Cl)cc1Cl	i	i	nt	i	i	nt	nt	nt	nt	nt	nt
CC(C(=O)Nc1ccccc1F)N1CCN(C)CC1 (centres undefined)	nt	nt	nt	nt	nt	16µM	i	i	i	i	i
Cc1ccc(-n2ncc(C(=O)NCCN3CCc4ccccc4C3)c2C2CCNCC2)cc1C	i	i	nt	i	i	nt	nt	nt	nt	nt	nt
COc1ccccc1OCC(=O)NNC(=O)c1cnccn1	i[1.46 µM]	i	i	i	i	16µM	?	i	i	i	i
CCOC(=O)c1cc(-c2ccccc2)n(CCC(=O)Nc2cc(C)cc(C)c2)c1C	i	i	nt	i	i	nt	nt	nt	nt	nt	nt
CCN1CCN(CCCN(Cc2ccco2)C(=S)Nc2cc(Cl)ccc2C)CC1	i	?	?	i	i	16µM	?	i	i	i	i
Cc1cc(=O)c2c(O)c(O)ccc2o1	i	i	i	i	i	10µM	i	i	?	?	?
O=C(CCCN1C(=O)/C(=C/c2ccco2)SC1=S)Nc1cccc(C(=O)O)c1	i	i	i	i	i	16µM	i[10.4 µM]	i	i	i	i
COC(=O)c1c(NC(NC(=O)C(C)C)C(Cl)(Cl)Cl)sc2c1CCC2 (centres undefined)	i	?	?	i	i	i	nt	nt	nt	nt	nt
